In ChEMBL document CHEMBL4513216, “Probing the Open Global Health Chemical Diversity Library for Multistage-Active Starting Points for Next-Generation Antimalarials” (ACS Infect Dis, 2020):
The campaign covered roughly 65,000 compounds. About 2,100 (3.2%) showed an effect of 50% or more. The median lay at about -52%. What follows is part of a selection rich in strong results, with near analogues and random picks from the rest.

These compounds were tested on Plasmodium falciparum (assay: Screen against P. falciparum Asexual Blood Stage (ABS), at 5uM). Conditions: tested at 5 uM.
Format: functional, Dd2

SMILES	INHIBITION [%]
CNC(=O)c1nc(CN2CCOC(CCCC(C)C)C2)no1 (stereo unspecified)	-32
O=C(NC1=NCCCN1c1ccc(Cl)cc1)c1cccc(Cl)c1	-55.5
COc1ccc(S(=O)(=O)N2C[C@@H]3CN(C)CCO[C@@H]3C2)cc1	60.2
Cc1ccc(CN2Cc3c(C(=O)N(C)C)nn(C)c3C2)s1	-70.8
Cc1cccc(-c2noc(Cn3nc(C(N)=O)ccc3=O)n2)c1	-165
CCc1c(C)nc2cc(C3CCN(Cc4ccccc4F)C3)nn2c1O (stereo unspecified)	51.6
Cc1nc(CN2CCCC(N(C)Cc3c(C)noc3C)C2)no1 (stereo unspecified)	58.6
Cc1nc(OCC(=O)N2CCCC2)cc(-n2cccn2)n1	-111
O=C(CCN1CCOC(C(F)(F)F)C1)NCc1cccc(Cl)c1 (stereo unspecified)	-53.515
CC(Nc1cnn(C)c(=O)c1Cl)c1ccc(F)cc1 (stereo unspecified)	-75.2
O=C1CNc2ncnc(N3CCN(Cc4cccc(F)c4)CC3)c2N1	-56.6
CCC[C@@H]1CN(C(=O)c2ccccc2C(C)=O)C[C@H]1N(C)C	-112
O=c1ccc2c([nH]1)CCC(NCc1ccc3c(c1)OCO3)C2 (stereo unspecified)	-104
CCOCC1CN(C2CCCC2)Cc2cnn(CC3CCOCC3)c21 (stereo unspecified)	-1.53
O=c1[nH][nH]cc1-c1ccnc(NCCN2CCCCC2)n1	-153
O=C1CC2(CCN(Cc3ncc[nH]3)CC2)CN1Cc1cc(F)cc(F)c1	-147

SMILES	INHIBITION [%]
CCSCCC(=O)NC1CCN(C(C)c2ccccc2)CC1 (stereo unspecified)	-58.8
COCCn1cncc1CN1CCCC(C)(c2ccccc2)C1 (stereo unspecified)	61.5
c1cnnc(NCC2CN(Cc3ccon3)CCO2)c1 (stereo unspecified)	-114
Cc1cc(C(=O)N2CCNC(=O)C2)c(C)n1Cc1ccccn1	-68.6
CC(C1CCN(Cc2ccc(OC(F)F)cc2)CC1)N1CCOCC1 (stereo unspecified)	-26.3
COCC(=O)N1CCCC(COc2ccccc2C)C1 (stereo unspecified)	-71
C[C@]1(O)CN(CCC(N)=O)CC[C@@H]1Oc1cccc(F)c1	-39.3
Cc1cc(C)n(CC2CCCN2Cc2ncc(C(C)(C)C)o2)n1 (stereo unspecified)	-80.1
NC(=O)NCCC(=O)NCc1cccnc1N1CCc2ccccc2C1	-73
O=C(NCc1cnc2n1CCN(Cc1ccsc1)CC2)C1CCC1	-48.2
Cc1noc(Cl)c1CCC(=O)N1CCc2sccc2C1	54.4
Cc1cc(C)n(C2CN(CC(=O)N(C)Cc3ccsc3)C2)n1	26.5
CCN(C(C)=O)c1nc(CN2CCCCC2Cn2cncn2)cs1 (stereo unspecified)	9.81
COCC1CC2(CCN(Cc3ccoc3)CC2)CN1Cc1ccccn1 (stereo unspecified)	57.2
Cc1cnc(C(=O)N(CCN(C)C)Cc2ccc(Cl)cc2)cn1	-35.7
